Bioassay records as filed in PubChem.
Shown are actives, neighbours in structure and some others; about 28% of the full set was active somewhere.
CYP2C19 inh = blocks human cytochrome P450 2C19 | CYP2C19 Supersomes, luciferin-H EGE luminescence, 30 min | AID 778 | inhibition, % at 5 µM | P33261 | actives 21% (n = 96,000);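 active = CYP2C19 inhibition above a set limit at 5 µM in the primary screen, cut at about 50% in these data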
PLK1 kinase inh = blocks human PLK1 kinase activity | inhibition, % at 10 µM | actives 0.53% (n = 97,000) | recombinant PLK1 kinase, TR-FRET peptide phosphorylation | P53350 | AID 619;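 active = inhibition of 50% or more in the single-concentration screen; inactive = inhibition below 50%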
Plk1 PBD FP = inhibitors of human Plk1 polo box domain binding. Plk1 PBD phosphopeptide binding, fluorescence polarization. inhibition, %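 (tested at about 20 µM)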. actives 0.13% (n = 97,000). AID 693; in the data active = inhibition above about 34%, passing the limit was not always enough
CYP2C9 inh = inhibitors of human CYP2C9 | P11712 | inhibition, % at 5 µM | actives 20% (n = 96,000) | CYP2C9 Supersomes, luciferin-H conversion, luminescence;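 active = blocking of liver enzyme CYP2C9 beyond about 50% at 5 µM, limit read from the data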
Target sequence (P11712 whole entry, looked up): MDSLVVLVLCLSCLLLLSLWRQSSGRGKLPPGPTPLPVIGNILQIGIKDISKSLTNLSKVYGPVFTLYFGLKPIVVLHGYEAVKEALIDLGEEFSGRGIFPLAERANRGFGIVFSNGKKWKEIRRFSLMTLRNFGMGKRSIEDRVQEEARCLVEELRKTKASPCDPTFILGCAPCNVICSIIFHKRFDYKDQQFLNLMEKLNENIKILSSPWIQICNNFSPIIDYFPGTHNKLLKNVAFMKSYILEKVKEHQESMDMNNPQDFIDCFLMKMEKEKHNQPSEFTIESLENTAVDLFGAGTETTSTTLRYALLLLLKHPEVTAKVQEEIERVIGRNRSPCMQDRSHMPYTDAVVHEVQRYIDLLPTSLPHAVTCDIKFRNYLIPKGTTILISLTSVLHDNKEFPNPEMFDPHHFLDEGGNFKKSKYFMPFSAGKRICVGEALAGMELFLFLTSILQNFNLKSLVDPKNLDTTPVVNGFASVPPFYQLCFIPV
CYP2C19 activ = activators of human cytochrome P450 2C19. activation factor at 5 µM. recombinant CYP2C19, luciferin-H EGE luminescence; active compounds read high; 0 = fully inhibited enzyme, 1 = untreated enzyme. 96,000 tested, under 10 active. P33261;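 active = activation factor of at least 2 at 5 µM in the primary screen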
CYP2C9 act = activators of human CYP2C9; AID 1024; activation factor at 5 µM; recombinant CYP2C9, luciferin-H conversion, luminescence; active compounds read high; factor 1 = untreated enzyme, 0 = blocked; actives 1.4% (n = 96,000);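 active = activation factor of 2 or more for CYP2C9 at a 5 µM dose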
Each line names hits and unclear results; the compound was inactive in the other large screens.

Cc1ccnc(-n2c(C)cc(C=C3C(=O)N(C)C(=S)N(C)C3=O)c2C)c1	none
Cc1c2cnn(CC(=O)N3CCC4(CC3)OCCO4)c(=O)c2c(C)n1Cc1ccccc1F	none (no result: PLK1 kinase inh, Plk1 PBD FP)
O=C(Nc1ccc2c(c1)OCO2)c1cn(Cc2ccc(F)cc2)nn1	none
CN(C)c1nc(-c2ccccc2)[n+](C)s1	none
Cc1ccccc1-n1c(C)nc2sccc2c1=O	CYP2C19 inh 53
Fc1ccc2c(c1)nnn2C1CCN(Cc2nnnn2C2CCCCC2)CC1	CYP2C19 inh 67, CYP2C9 inh 75
COCCOC(=O)c1c(C)n(C)c2ccc(OC(=O)N(C)C)cc12	CYP2C9 inh 53.6
ClC1=CCC2CN(CCN3CCCCC3)CC2C1 (stereo unspecified)	none (no result: PLK1 kinase inh, Plk1 PBD FP)
O=C(c1cc2c(s1)-c1ccccc1OC2)N1CCC2(CC1)OCCO2	CYP2C19 inh 84
CCCCCc1nc2ccccc2c(=O)n1-c1ccc(Cl)cc1[N+](=O)[O-]	none
COc1ccccc1N1C(=O)NC(=O)C(CCc2ccncc2)(CCc2ccncc2)C1=O	CYP2C19 inh 91, CYP2C9 inh 69
Cc1ccccc1NC1=NCC(C)S1 (stereo unspecified)	none (no result: PLK1 kinase inh, Plk1 PBD FP)
CCCCC1(CCCC)C(=O)NC(=Nc2cccc(C)c2)NC1=O	CYP2C19 inh 61, CYP2C9 inh 60
CC(C)Cn1cc(C(=O)N2CCC3(CC2)OCCO3)c2c3ccccc3n(C)c2c1=O	none
O=c1[nH]c(=O)n(Cc2ccccc2)c(O)c1C=NCCCO	none
COc1ccccc1N1CCN(Cc2ccccc2Cl)CC1	none
Cc1cccc(C)c1NC(=O)CN(C)CC(=O)Nc1ccc(C#N)c(Cl)c1	CYP2C9 inh 53
Cc1ccccc1-c1nc(CS(=O)CC(=O)N2CCC3(CC2)OCCO3)c(C)o1 (stereo unspecified)	none
CCCCN=Cc1c(O)n(-c2c(C)cc(C)cc2C)c(=O)[nH]c1=O	none
CCOP(=S)(OCC)SCC(=O)NC(C)(CC)C(=O)O (stereo unspecified)	CYP2C9 inh 84.0
CN1C(=O)c2ccccc2Sc2ccc(C(=O)N3CCC4(CC3)OCCO4)cc21	none
CCN1CCN(C(=O)Cc2coc3ccc4ccccc4c23)CC1	none
C=C(C)c1cccc(C(C)(C)NC(=O)NC2CN3CCC2CC3)c1 (stereo unspecified)	none (no result: PLK1 kinase inh, Plk1 PBD FP)
Cn1c2ccccc2c2c(C(=O)N3CCC4(CC3)OCCO4)cn(C3CCCCC3)c(=O)c21	CYP2C19 inh 51.4, CYP2C9 inh 69.3
CC(C)(C)C(O)C(Oc1ccc(Cl)cc1)n1cncn1 (stereo unspecified)	CYP2C19 inh 95, CYP2C9 inh 58
O=C1NC(=O)[C@]2(Cc3ccccc3N3CCN(c4ccccc4)CC32)C(=O)N1c1ccccc1 (stereo partly specified)	CYP2C19 inh 63, CYP2C9 inh 91
CC(=NCc1ccc2c(c1)OCO2)c1c(O)n(C)c(=O)n(C)c1=O	none
CC12CNCC(C)(CNC1)C2O (stereo unspecified)	none (no result: PLK1 kinase inh, Plk1 PBD FP)
CC(C)CC(=O)NC(Oc1ccc(Cl)cc1)C(Cl)(Cl)Cl (stereo unspecified)	CYP2C19 inh 81.7
CCC(=NCCOc1ccc(Cl)cc1)c1c(O)n(C)c(=O)n(C)c1=O	none
CCCc1nc2ccccc2c(=O)n1-c1ccccc1OC	none
Cc1cccc(CN2CCN(CC(=O)N3CCC4(CC3)OCCO4)C2=O)c1	none
CCOc1ccc(CC2C(=O)NC(=O)N(c3ccc(CC)cc3)C2=O)cc1 (stereo unspecified)	CYP2C9 inh 66.7
Cc1ccc(-c2nc3ccc(Cl)cc3n2OC(=O)N(C)C)cc1	none
Cc1nc2cc(F)ccc2n1C1CCN(Cc2nnnn2CCc2ccccc2)CC1	CYP2C19 inh 62, CYP2C9 inh 62
CCC(=NCc1cc(OC)cc(OC)c1)c1c(O)n(C)c(=O)n(C)c1=O	CYP2C9 inh 81.0
O=C(Cn1ncc2c3ccccc3n(Cc3cccc(Cl)c3)c2c1=O)N1CCC2(CC1)OCCO2	CYP2C19 inh 79.3, CYP2C9 inh 91.3 (no result: PLK1 kinase inh, Plk1 PBD FP)
CC12CN3CN(C1)CC(c1ccccc1)(C3)C2=O	none (no result: CYP2C19 inh, CYP2C9 inh, CYP2C19 activ, CYP2C9 act)
CCOC(=O)c1c(C)n(Cc2ccccc2)c2ccc(OCC(O)Cn3nc(C)cc3C)cc12 (stereo unspecified)	none (no result: CYP2C19 inh, CYP2C9 inh, CYP2C19 activ, CYP2C9 act)
O=C(c1csc2c1CCCCC2)N1CCC2(CC1)OCCO2	CYP2C19 inh 98
